The list is not random: actives were taken first. Their share in the collection is about 1.7%.
PTHR1 ag: qHTS for PTHR1 Agonists: Primary Screen. Parathyroid hormone/parathyroid hormone-related peptide receptor (Homo sapiens), Q03431. HEK293 GP2 PTHR1 cells, GloSensor cAMP luminescence, 1 h. Potency, µM (series often up to 115 µM), actives largely listed as activators. actives 0.075% (n = 410,000); also: nearly all actives have a fitted effect of over 55% in size
Target sequence (Q03431 whole entry, looked up): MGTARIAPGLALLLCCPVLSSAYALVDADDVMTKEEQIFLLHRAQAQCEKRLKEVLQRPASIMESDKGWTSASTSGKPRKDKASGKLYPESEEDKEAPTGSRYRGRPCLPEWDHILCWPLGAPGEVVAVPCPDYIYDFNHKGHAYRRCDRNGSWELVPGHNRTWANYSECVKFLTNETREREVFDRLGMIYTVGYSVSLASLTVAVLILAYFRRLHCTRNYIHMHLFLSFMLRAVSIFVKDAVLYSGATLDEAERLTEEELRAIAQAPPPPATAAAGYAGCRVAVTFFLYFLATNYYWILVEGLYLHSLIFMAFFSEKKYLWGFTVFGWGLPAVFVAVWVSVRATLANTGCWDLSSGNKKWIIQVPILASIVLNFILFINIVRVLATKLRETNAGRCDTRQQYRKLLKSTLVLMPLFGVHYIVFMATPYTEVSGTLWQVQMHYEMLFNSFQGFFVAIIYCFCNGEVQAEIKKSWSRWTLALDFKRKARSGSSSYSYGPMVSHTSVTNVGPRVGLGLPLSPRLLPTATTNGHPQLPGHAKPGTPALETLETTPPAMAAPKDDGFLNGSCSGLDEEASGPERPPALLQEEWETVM
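HEK-293-derived GP2 cells expressing PTHR1 and a GloSensor cAMP reporter, 3,000/well, plated overnight, given luciferin plus IBMX (each 0.5 mM as added) for 1 h at 37 °C, then compound for 1 h at 37 °C. Luminescence was read after 15 min at room temperature.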
GLP1R inv ag: qHTS of GLP-1 Receptor Inverse Agonists (Inhibition Mode); Glucagon-like peptide 1 receptor (Homo sapiens), P43220; HEK293 GLP-1R CRE-luciferase, luminescence, 24 h; GLP-1R form is constitutively active; Potency, µM (top dose mostly 38.3 µM), usual class: inhibitors; actives 1.6% (n = 410,000); also: nearly all actives have a fitted effect of over 55% in size
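GLP-1R inverse agonism mode: basal reporter luminescence in engineered HEK293 cells measured after one day of compound exposure at 37 deg C, with a 12 min room-temperature detection step.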
HEK293 tox: qHTS of GLP-1 Receptor Inverse Agonists: Cytotox Screen. HEK293 cAMP-luciferase reporter cells, luminescence, 24 h. Potency, µM (highest dose often 38.3 µM), most hits filed as inhibitors. actives 0.13% (n = 410,000);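 also: loss of luciferase light is scored as toxicity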
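1536-well qHTS counterscreen of the MLSMR; 200 cells/uL, 12 h pre-incubation, 23 nL cpd, 24 h at 37 deg C 5% CO2, luciferase detection reagent, 12 min RT, luminescence. Inhibition = undesired.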
GLP1R ag: qHTS of GLP-1 Receptor Agonists; Glucagon-like peptide 1 receptor (Homo sapiens), P43220; HEK293 GLP-1R CRE-luciferase, luminescence, 4-6 h; cells express a hypersensitive GLP-1R form; Potency, µM (series often up to 45.6 µM), hits mostly activators; actives 0.007% (n = 380,000); AID 624172, 2012
A number is an active result; n = inactive; u = inconclusive; x = no result shown; [ ] = another dose, or the depositor's remark. Calls follow the shape of the dose curve; as a rule, active = well fitted curve in the direction sought with a large enough effect; inconclusive = small, poorly fitted or top-dose-only effect, or another doubt; inactive = no such curve, though single readings can be large; an effect the other way counts as inactive or inconclusive.

SMILES | PTHR1 ag | GLP1R inv ag | HEK293 tox | GLP1R ag
CN(C)C(CNC(=O)c1cc(S(=O)(=O)N(C)c2ccccc2)ccc1Cl)c1ccccc1 (centres undefined) | n | 10µM | n | n
COc1ccc(CNC(=O)c2ccc(-c3nc(CSc4ccccc4)c(C)o3)cc2)cc1OC | n | n | n | x
Cc1c(C(=O)N2CCC(C)CC2)c(S(=O)(=O)Nc2cccc(C#N)c2)c(C)n1C | n | n | n | x
CN(C)c1ccc(C(CNC(=O)COc2ccc(Cl)cc2)N2CCOCC2)cc1 (centres undefined) | n | n | n | x
Cc1ccc(Cn2ccsc2=NC(=O)CCl)cc1 | n | 10µM | n | n
Cc1ccc(C)c(NC(=O)C2CCN(c3cc(C)nc4c(-c5ccc(Cl)cc5)c(C)nn34)CC2)c1 | n | n | n | n
CCN(CC(=O)Nc1ccccc1C(F)(F)F)C(=O)c1cc(-c2cccs2)nn1-c1ccccc1 | n | u | n | n
Cc1nc2ccccc2n1CC(O)Cn1c2ccccc2c2ccccc21 (centres undefined) | 16µM | n | n | n
CCCN(CC(=O)Nc1ccccc1OC)C(=O)c1ccc2[nH]c3c(c2c1)CC(C)CC3 (centres undefined) | n | 10µM | n | n
OC(c1ccccc1)(c1ccc(F)cc1)C(c1ccccc1)N1CCOCC1 (centres undefined) | n | 7.9µM | n | n
CCN1/C(=C/c2ccc3ccccc3[n+]2CC)C=Cc2ccccc21 | n | u | 4.5µM | n
CCN(CC)c1ccc(C(=O)NC(=S)N2CCN(Cc3ccc4c(c3)OCO4)CC2)cc1 | n | 10µM | n | n
CSc1ccc(S(=O)(=O)N2c3ccccc3CC2C)cc1 (centres undefined) | n | 5µM | n | n
Cc1cc(C)c(S(=O)(=O)N2CCN(C(=O)c3c(C)nn(-c4ccccc4)c3Cl)CC2)c(C)c1 | n | 8.9µM | n | n
COc1ccc(C(=O)NC(C)C2CC3CCC2C3)c(OC)c1 (centres undefined) | n | 10µM | n | n
Cc1ccc(Cl)cc1N1CCN(C(=O)C2CCN(c3nnc(-n4cccc4)s3)CC2)CC1 | n | 3.5µM | n | n
COc1ccc2c(c1)-c1nc(NC(=O)c3cc(OC)c(OC)c(OC)c3)sc1CC2 | u | 10µM | u | x
C(=N\Nc1ccc2ccccc2n1)/c1ccc2c(c1)OCCO2 | n | n | n | n
CCc1cccc(CC)c1NC(=S)NCCc1ccc(O)c(O)c1 | n | u | n | n
COc1ccc(C(=O)NCC2(c3ccccc3)CCCC2)c(OC)c1 | n | 3.2µM | n | u
CC(C)(C)C(=O)Nc1cc(-c2cccc(Br)c2)nn1-c1ccccc1 | n | u | n | x
Cc1ccc(CNc2oc(-c3ccco3)nc2S(=O)(=O)c2ccccc2)cc1 | n | 10µM | n | n
CC(C)(C)c1ccc(C(=O)c2c[nH]c(C(=O)NCc3cccnc3)c2)cc1 | n | n | n | n
CCN(CC)C(=O)C1CCN(S(=O)(=O)c2c(C)noc2/C=C/c2cccc(C)c2)CC1 | n | 10µM | n | n
Cc1ccc(C)c(N2CCN(C(=O)CCc3nnc4n(C)c(=O)c5ccccc5n34)CC2)c1 | n | n | n | x
SMILES | PTHR1 ag | GLP1R inv ag | HEK293 tox | GLP1R ag
Cn1nc(C(C)(C)C)cc1C(=O)N1CCCCC1c1cc(C(=O)Nc2cccc(C#N)c2)no1 (centres undefined) | n | 10µM | n | n
CCN(CC(=O)Nc1ccccc1OC)C(=O)c1ccc2[nH]c3c(c2c1)CC(C)CC3 (centres undefined) | n | u | n | n
COc1ccc(NC(=O)Nc2ccc(F)cc2)cn1 | n | n | n | n
CC(C)(C)C1CCC(=NNc2nc3ccccc3[nH]2)CC1 (centres undefined) | n | u | n | n
COc1cc(/C=C/c2ccc3c(Br)cc(Br)c(O)c3n2)ccc1O | n | 7.9µM | u | n
Cc1ccc(-c2nnc(SCC(=O)NC(C)(C)C)nc2-c2ccc(C)cc2)cc1 | n | 11.2µM | n | x
CC1CCC(O)C/C1=C\C=C1/CCCC2(C)C1CCC2C(C)/C=C/C(C)C(C)C (centres undefined) | x | x | x | n
Cc1ccc(CNC(=O)c2c(-c3ccccc3)sc3ccccc23)o1 | n | 5.01µM | n | n
CCOC(=O)N1CCc2c(sc(NCc3cccc(F)c3)c2C(=O)Nc2ccc(OC)cc2OC)C1 | n | n | n | x
CCOc1ccccc1N(CC)C(=O)c1cc2c(=O)n(CC)c3ccccc3c2s1 | n | 10µM | u | n
Cc1ccc(NC(NC(=O)c2cccs2)C(Cl)(Cl)Cl)cc1C (centres undefined) | n | 12.6µM | n | n
O=C(N/N=C/c1c(Cl)cccc1Cl)c1n[nH]c2c1CCCC2 | n | u | n | n

Compound activity (PubChem)
